Test results taken from a collection of fitness landscapes (doi:10.1016/j.celrep.2020.107928).
In all, about 81,000 sequences were measured (“one-hybrid fitness for binding NBS DNA”: median about -0.1, highest 2% from about 0.36 on). Many of the other results were omitted from the sample, so the highest values are more common in it than they were.

B1: Caulobacter ParB omega fusion; a variant is named by its letters at X, in order, B8GW30 (parent)
chain: MESVVVGEPGMSEGRRGLGRGLSALLGEVDAAPAQAPGEQLGGSREAPIEILQRNPDQPRRTFREEDLEDLSNSIREKGVLQPILVRPSPDTAGEYQIVAGERAWRAAQRAGLKTVPIMVRELDDLAVLEIGIIENVQRADLNVLEEALSYKVLMEKFERTQENIAQTIGKSXSHVANXMRLLXLPDEVQSYLVSGELTAXHARAIAAAADPVALAKQIIEGGLSVRETEALARKAPNLSAGKSKGGRPPRVKDTDTQALESDLSSVLGLDVSIDHRGSTGTLTITYATLEQLDDLCNRLTRGI

Variants of: B1
Test: one-hybrid fitness for binding NBS DNA (the Noc-binding site; scaled: cognate 1, non-cognate 0); higher = stronger binding
Conditions: with NBS DNA site
In short: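 Pre- and post-selection plasmids were Illumina-sequenced, three replicate libraries were pooled, and any variant with under 10 reads was removed. The libraries were Caulobacter ParB with four specificity codons randomised, selected in E. coli USO through a HIS3 reporter whose site is 19 bp from the promoter. Cells grew 48 hours at 37°C on M9 without histidine, with 0.1 mM IPTG and 5 mM 3-AT. Fitness is the log change in variant-to-wild-type read ratio, rescaled against cognate and non-cognate.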

Row | Variant | one-hybrid fitness for binding NBS DNA
1 | RMRT | 0.633
2 | RMGT | 0.432
3 | NYTS | ≤ 0.2
4 | GQGC | ≤ 0.2
5 | AMCS | ≤ 0.2
6 | NVHT | ≤ 0.2
7 | RMYT | 0.417
8 | RMPT | ≤ 0.2
9 | RMWT | 0.348
10 | PILE | ≤ 0.2
11 | WLPE | ≤ 0.2
12 | CTVI | ≤ 0.2
13 | RAMV | ≤ 0.2
14 | RTCH | 0.234
15 | RSCS | 0.343
16 | RKCP | ≤ 0.2
17 | RCCS | 0.46
18 | RKCN | ≤ 0.2
19 | RTCP | ≤ 0.2
20 | RMCS | 0.383
21 | RMCD | ≤ 0.2
22 | RTCS | 0.467
23 | RKCS | 0.525
24 | RPCS | ≤ 0.2
25 | RMCP | ≤ 0.2
26 | IART | ≤ 0.2

Row | Variant | one-hybrid fitness for binding NBS DNA
27 | NTSG | ≤ 0.2
28 | NVYS | ≤ 0.2
29 | KVTC | ≤ 0.2
30 | QPTP | ≤ 0.2
31 | RWEY | ≤ 0.2
32 | ARSD | ≤ 0.2
33 | RCSW | ≤ 0.2
34 | RTAR | 0.548
35 | RTAH | ≤ 0.2
36 | RTAN | ≤ 0.2
37 | RTFR | 0.441
38 | RTFN | ≤ 0.2
39 | RTFS | 0.339
40 | VCRV | ≤ 0.2
41 | RISE | ≤ 0.2
42 | TSIF | ≤ 0.2
43 | HHVS | ≤ 0.2
44 | SALW | ≤ 0.2
45 | HAHM | ≤ 0.2
46 | QQMT | 0.499
47 | QQMS | 0.368
48 | QQMF | ≤ 0.2
49 | QQMP | ≤ 0.2
50 | QQMR | 0.584
51 | QQMK | ≤ 0.2
52 | QQMH | 0.222

Row | Variant | one-hybrid fitness for binding NBS DNA
53 | QQMD | ≤ 0.2
54 | QQMN | ≤ 0.2
55 | TPTE | ≤ 0.2
56 | MRFN | ≤ 0.2
57 | SLPK | ≤ 0.2
58 | RCHW | ≤ 0.2
59 | TPGK | ≤ 0.2
60 | QQFT | 0.435
61 | QQAH | 0.284
62 | QQAD | ≤ 0.2
63 | DQFT | ≤ 0.2
64 | QQAT | 0.482
65 | DRLH | ≤ 0.2
66 | NPTI | ≤ 0.2
67 | WVVG | ≤ 0.2
68 | ARKE | ≤ 0.2
69 | GRRW | ≤ 0.2
70 | PTWL | ≤ 0.2
71 | PTTT | ≤ 0.2
72 | ARAA | ≤ 0.2
73 | RHGE | ≤ 0.2
74 | QELE | ≤ 0.2
75 | DGQC | ≤ 0.2
76 | KKKY | ≤ 0.2
77 | RSWM | ≤ 0.2
78 | QPCY | ≤ 0.2

Row | Variant | one-hybrid fitness for binding NBS DNA
79 | QRLY | 0.447
80 | QRRY | 0.718
81 | QCLY | ≤ 0.2
82 | QRCY | 0.508
83 | QRPY | ≤ 0.2
84 | QCNY | 0.297
85 | QRNY | 0.556
86 | QREY | 0.256
87 | QSLY | ≤ 0.2
88 | QRDY | 0.289
89 | QSCY | ≤ 0.2
90 | HFFC | ≤ 0.2
91 | LYPV | ≤ 0.2
92 | TISM | ≤ 0.2
93 | AKHW | ≤ 0.2
94 | ALKD | ≤ 0.2
95 | SPCC | ≤ 0.2
96 | WADF | ≤ 0.2
97 | RNVM | ≤ 0.2
98 | SLWP | ≤ 0.2
99 | MHGS | ≤ 0.2
100 | FLKC | ≤ 0.2
101 | NLKN | ≤ 0.2
102 | QCSY | 0.22
103 | QRSY | 0.477
104 | QRWY | 0.289

Row | Variant | one-hybrid fitness for binding NBS DNA
105 | QPGY | ≤ 0.2
106 | QRYY | 0.433
107 | QRIY | 0.271
108 | QRGY | 0.571
109 | QPSY | ≤ 0.2
110 | QPHY | ≤ 0.2
111 | QCGY | 0.3
112 | QCHY | 0.258
113 | QRHY | 0.553
114 | KKIT | ≤ 0.2
115 | QYVI | ≤ 0.2
116 | PAGP | ≤ 0.2
117 | AGDQ | ≤ 0.2
118 | RWTS | ≤ 0.2
119 | MTVE | ≤ 0.2
120 | MHPL | ≤ 0.2
121 | NLEL | ≤ 0.2
122 | YEAS | ≤ 0.2
123 | QSQY | ≤ 0.2
124 | QRVY | 0.344
125 | QRQY | 0.521
126 | QRKY | 0.699
127 | QCQY | 0.265
128 | NRKY | ≤ 0.2
129 | GKDL | ≤ 0.2
130 | ARSS | ≤ 0.2

Row | Variant | one-hybrid fitness for binding NBS DNA
131 | LLLY | ≤ 0.2
132 | CRVR | ≤ 0.2
133 | CRRR | 0.373
134 | CRDR | ≤ 0.2
135 | CCKR | ≤ 0.2
136 | CRYR | ≤ 0.2
137 | CRKR | 0.417
138 | SYHR | ≤ 0.2
139 | CIIR | ≤ 0.2
140 | QLHC | ≤ 0.2
141 | DTYG | ≤ 0.2
142 | LLQA | ≤ 0.2
143 | YPAF | ≤ 0.2
144 | QLRS | 0.586
145 | QLYH | ≤ 0.2
146 | QLRH | 0.452
147 | QLYS | 0.252
148 | QLRP | ≤ 0.2
149 | QLRN | 0.319
150 | EPSE | ≤ 0.2
151 | WYYR | ≤ 0.2
152 | QNWS | ≤ 0.2
153 | TTNM | ≤ 0.2
